Here are results for 40 compounds from PubChem BioAssay (NCATS).

Records with an inconclusive call do not appear. Where a call stands in place of a potency, no number is given. Activity calls are given as the source filed them. Calls come from the whole dose curve; as a rule, active = well fitted cell-killing curve with a large enough effect; inconclusive = small, poorly fitted or top-dose-only effect; inactive = no such curve, though single readings can be large or run the other way.
Potency is the fitted concentration of half-maximal effect.

This assay can be described thus: qHTS of pediatric cancer cell lines to identify multiple opportunities for drug repurposing: Primary screen for Saos-2 cells (AID 1347097). Note: nearly all actives have a fitted effect of over 40% in size. To be noted: Saos-2 viability, CellTiter-Glo ATP luminescence, 48 h; series mostly up to 46 µM. The source says:
Drug repurposing or repositioning has been offered as a strategy for drug development in oncology programs. This approach has special potential for childhood cancers and other rare or orphan diseases, where the expected return on new drug development has been a disincentive to pharmaceuticals. […] In this project we exploit the poly-pharmacology of drugs to discover new indications via phenotypic screening of a panel of 19 well-characterized cell lines derived from solid tumors seen in children and adolescents. The goal is to identify approved drugs with previously unrecognized anticancer properties that has the potential to reveal new mechanisms and biological processes involved in carcinogenesis or drug resistance. We employed a titration-based paradigm (quantitative high-throughput screening or qHTS), where all compounds were tested at multiple concentrations for their effect on cell viability. Concentration-response curves (CRCs) were derived directly from the primary screen, and both potency and efficacy values were used to identify compounds with robust bioactivity profiles. We screened the NIH Chemical Genomics Center (NCGC) Pharmaceutical Collection (NPC) and Mechanism Interrogation Plate (MIPE) small molecule collections of approved and investigational compounds against these cell lines; and measured metabolically active cells after 48 hours of compound treatment as a proxy for cell viability. […] Assay Submitter: Nathalia J. Martinez, National Center for Advancing Translational Sciences, National Institutes of Health, Rockville, MD, USA; email: natalia.martinez@nih.gov Shen, M et al. Quantitative high-throughput phenotypic screening of pediatric cancer cell lines identifies multiple opportunities for drug repurposing. Oncotarget 2017 Dec 19;9(4):4758-4772. PMID 29435139.
The cells were obtained from University of North Carolina (UNC), Pediatric Preclinical Testing Program (PPT), and Coriell Institute (CI). qHTS cell viability assay: Cells were assayed in growth media at a density of 500-1,000 cells/well. Five microliters of cells were dispensed into 1,536-well, white, solid-bottom, TC-treated plates (Greiner Bio One) using a multidrop dispenser and incubated at 37 degrees C, 5% CO2, under a humidified atmosphere for 5 hours. Twenty-three nanoliters of compounds and controls (neutral control DMSO or positive control bortezomib at final concentration of 2.3 µM) were subsequently transferred by Kalypsys pintool. For primary screens, the MIPE collection was tested at 11-point dilutions (final concentrations range from 0.78 nM to 46 µM) and the NPC collection at 8-point dilutions (final concentrations range from 0.59 nM to 46 µM). Compounds tested in follow-up screens were assayed at 11-point dilutions. Cells were incubated for 48 hours, followed by addition of 3 µL of CellTiter-Glo (Promega). After a 15 min incubation at room temperature, samples were analyzed for luminescence intensity using a ViewLux High-throughput CCD imager equipped with clear filters.
(In general: In qHTS, concentration-response curves come from the screen itself.)
As to `COc1ccc(-c2cc(C(F)F)nn2-c2ccc(S(N)(=O)=O)cc2)cc1F`, the Potency entry is “inactive”.

With `CC1(C)OC[C@@H]2O[C@@]3(C(=O)O)OC(C)(C)O[C@H]3[C@@H]2O1`, the Potency result is “inactive”.

On to `Nc1nc(-c2ccccc2)c(Br)c(=O)[nH]1`, for which the Potency entry was “inactive”.

Regarding `O=C(O)Cc1csc(-c2ccc(Cl)cc2)n1`, the Potency entry is “inactive”.

Take `CN1CCc2cccc3c2[C@H]1Cc1ccc(O)c(O)c1-3`: the Potency is 21.1 µM (active).

As to `O=C(O)P(=O)(O)O`, the Potency result is “inactive”.

Consider `N#CCC(=O)NN`, for which the Potency entry is “inactive”.

For the compound `O=C(Nc1cccc(C2=NCCN2)c1)Nc1cccc(C2=NCCN2)c1`, the Potency result is “inactive”.

In the case of `Nc1nc(N)c(-c2ccccc2)s1`, the Potency result was “inactive”.

With `CC(=O)Nc1ncc([N+](=O)[O-])s1`, the Potency result was “inactive”.

In the case of `CN1CCN(c2c(F)cc3c(=O)c(C(=O)O)cn4c3c2SCC4)CC1`, the Potency result is “inactive”.

Regarding `CC(=O)Nc1ccc(OCC(O)CNC(C)C)cc1` (stereo not given), the Potency result is “inactive”.

In the case of `CCc1cc(Cl)c(OC)c(C(=O)NC[C@@H]2CCCN2CC)c1O`, the Potency entry is “inactive”.

With `CCCc1ncc(C[n+]2ccccc2C)c(N)n1`, the Potency entry was “inactive”.

With `CC[C@]12CCCN3CCc4c(n(c5ccccc45)C(=O)C1)[C@@H]32`, the Potency is 13.3 µM (active).

For the compound `CCN(CC)CCOC(=O)C1(c2ccccc2)CCCC1`, the Potency result was “inactive”.

For the compound `CC(=O)N[C@@H](CCC(=O)O)C(=O)O`, the Potency result is “inactive”.

Consider `NS(=O)(=O)c1cc2c(cc1Cl)NC(CC1CCCC1)NS2(=O)=O` (stereo not given), for which the Potency entry is “inactive”.

Turning to `O=S(=O)(O)c1ccc(O)cc1`, the Potency result was “inactive”.

Consider `FC(F)(F)C(F)(F)C(F)(F)C(F)(F)C(F)(F)C(F)(F)C(F)(F)C(F)(F)Br`, for which the Potency result is “inactive”.

As to `C#C[C@]1(O)CC[C@H]2[C@@H]3CCc4cc(OC)ccc4[C@H]3CC[C@@]21C`, the Potency entry is “inactive”.

For `Nc1ccc(C(=O)NCC(=O)O)cc1`, the Potency result was “inactive”.

For `COc1cc(C)nc(-n2nc(C)cc2OC)n1`, the Potency entry is “inactive”.

Take `NC(=O)C1(N2CCCCC2)CCN(CCCC(=O)c2ccc(F)cc2)CC1`: the Potency result is “inactive”.

On to `CC(C)Cn1cnc2c1c(=O)n(C)c(=O)n2C`, for which the Potency result was “inactive”.

Consider `CC(C)CCCC(C)N` (stereo not given), for which the Potency result was “inactive”.

`COc1cc(C(=S)N2CCOCC2)ccc1O`: the Potency entry was “inactive”.

As for `CCCN(CCC)S(=O)(=O)c1ccc(C(=O)O)cc1`, the Potency result was “inactive”.

For the compound `C=C[C@H]1CN2CC[C@H]1C[C@H]2[C@H](O)c1ccnc2ccc(OC)cc12`, the Potency result is “inactive”.

As for `CCCCC(CC)COC(=O)c1ccc(N(C)C)cc1` (stereo not given), the Potency result was “inactive”.

Turning to `Cc1ccccc1OCC(O)CO` (stereo not given), the Potency entry was “inactive”.

`CC(C)(Cc1c[nH]c2ccccc12)NCC(O)COc1ccccc1C#N` (stereo not given): the Potency entry was “inactive”.

With `C#C[C@]1(O)CC[C@H]2[C@@H]3[C@H](C)CC4=C(CCC(=O)C4)[C@H]3CC[C@@]21C`, the Potency result is “inactive”.

Regarding `CC(=O)OCC(=O)[C@H]1CC[C@H]2[C@@H]3CCC4=CC(=O)CC[C@]4(C)[C@H]3CC[C@]12C`, the Potency entry was “inactive”.

As to `CC(=O)Nc1ccc(OC(=O)c2ccccc2OC(C)=O)cc1`, the Potency result is “inactive”.

Take `O=C(CN1CCN(Cc2ccc3c(c2)OCO3)CC1)N1c2ccccc2Sc2ccccc21`: the Potency result was “inactive”.

`Oc1ccc(Cl)cc1Cc1cc(Cl)ccc1O`: the Potency was 8.41 µM (active).

Regarding `CCN1CCN(C(=O)N[C@@H](C(=O)N[C@@H]2C(=O)N3C(C(=O)O)=C(CSc4nnnn4C)CS[C@H]23)c2ccc(O)cc2)C(=O)C1=O`, the Potency result was “inactive”.

In the case of `C[C@@H](O)[C@H]1C(=O)N2C(C(=O)O)=C(S[C@@H]3CN[C@H](CNS(N)(=O)=O)C3)[C@H](C)[C@H]12`, the Potency entry was “inactive”.

Take `CCOC(=O)c1c(N)sc2c1CCN(Cc1ccccc1)C2`: the Potency entry was “inactive”.
